The source of these data is PubChem BioAssay (EPA / NIEHS).

Active and inactive are the calls of the source. The calls were made as follows: active = hit-call score of the fitted dose curve at least 0.9, where 1 is the maximum; inactive = score below 0.9.

The assay in a line: ATG_M_06_CIS: Attagene CIS-FACTORIAL HepG2 Assay for M06 Transcription Factor (Internal Marker) (AID 2282950). The conditions noted are these: HepG2 Attagene CIS-FACTORIAL M06 internal marker reporter; actives raise or lower the signal. The procedure:
ATG_CIS is a cell-based, multiplexed-readout assay that uses HepG2, a human liver cell line, with measurements taken at 24 hours after chemical dosing in a 24-well plate.ATG_M_06_CIS is one of 52 assay component(s) measured or calculated from the ATG_CIS assay. It is designed to make measurements of mRNA induction, a form of inducible reporter, as detected with fluorescence intensity signals by Reverse transcription polymerase chain reaction (RT-PCR) and Capillary electrophoresis technology.Data from the assay component ATG_M_06_CIS was analyzed into 1 assay endpoint. This assay endpoint, ATG_M_06_CIS, was analyzed with bidirectional fitting relative to DMSO as the negative control and baseline of activity. Using a type of inducible reporter, measures of mRNA for gain or loss-of-signal activity can be used to understand the background control at the transcription factor-level as they relate to the gene . Furthermore, this assay endpoint can be referred to as a secondary readout, because this assay has produced multiple assay endpoints where this one serves a background control function. To generalize the intended target to other relatable targets, this assay endpoint is annotated to the background measurement intended target family, where the subfamily is internal marker.
Human liver HepG2 cells are transiently transfected with multiple reporter transcription units (MRTUs) in 6-well plates using FuGene 6 reagent (Roche; 3 ml FuGene/1 mg DNA). The MRTU constructs are regulated by a cis-regulating element (promoter). […] A major difference between the CIS and TRANS system is that in CIS activities of endogenous TFs are measured, whereas the TRANS assay evaluates changes in activities of exogenous, chimeric NR-Gal4 proteins. […] At the end of 24 hour incubation, total RNA was isolated using TriZol reagent (Invitrogen). The isolated RNA is then reverse-transcribed using oligo(dT) primer and Mo-MLV reverse transcriptase (Invitrogen) with DNAse I (Ambion) treatment for 30 min. The one-tenth of the produced cDNA was amplified by PCR using Taq DNA polymerase (Invitrogen) and two reporter sequence-specific primers. The PCR products were fluorescently labeled by primer extension with 6-arboxyfluorescein (6-FAM) 5'-labeled reporter sequence-specific primer (2 min at 95 C, 20 s at 68 C and 10 min at 72 C) and these products were digested with 5U of HpaI (New England Biolabs) for 2h at 37 C. The fragments were purified using Qiaquick PCR columns (Qiagen), analyzed on an ABI 3130xL genetic analyzer (Applied Biosystems) with peak positions identified by using a set of X-rhodamine (ROX)-labeled MapMarker1000 molecular weight standards (BioVentures). The raw capillary electrophoresis data was processed using Attagraph software (Attagene).
With `O=C(OCc1ccccc1)C(=O)OCc1ccccc1`, the compound was classed as inactive.

As to `O=C(O)CCSCCC(=O)O`, the compound was classed as inactive.

On to `O=C(O)c1cccc([N+](=O)[O-])c1`, for which the outcome was inactive.

For the compound `O=C(O)c1cn(C2CC2)c2cc(N3CCNCC3)c(F)cc2c1=O`, the compound was called inactive.

`O=C1C(c2[nH]c3ccc(S(=O)(=O)O)cc3c2O)=Nc2ccc(S(=O)(=O)O)cc21`: the compound was classed as inactive.

Take `Clc1nc(C(Cl)(Cl)Cl)c(Cl)c(Cl)c1Cl`: the compound was called inactive.

Regarding `Cc1ccc2sc3cccc(C)c3c2c1`, the result was inactive.

Turning to `O=C(Cl)c1cccc(C(=O)Cl)c1`, the compound was classed as inactive.

Take `C=CC(C)(C)O`: the outcome was inactive.

With `O=C(O)COCCN1CCN(C(c2ccccc2)c2ccc(Cl)cc2)CC1` (stereo not given), the call was inactive.

For `CCCCCCCCCCCCCC(=O)O`, the result was inactive.

`O=C(Oc1ccccc1)c1ccc(O)cc1`: the outcome was inactive.

Regarding `CCN(CC)c1ccc(C(=C2C=CC(=[N+](CC)CC)C=C2)c2ccc(S(=O)(=O)O)cc2S(=O)(=O)[O-])cc1`, the result was inactive.

With `Cc1ccc(C=O)cc1`, the result was inactive.

Turning to `CC1CCC(C(C)CS)CC1S` (stereo not given), the outcome was inactive.

Take `CC(C=O)Cc1ccc(C(C)C)cc1` (stereo not given): the outcome was inactive.

For the compound `NCCCN1CCOCC1`, the compound was classed as inactive.

With `CC(C)c1ccc(C(C)C)cc1`, the compound was classed as inactive.

For the compound `CCCC(=O)OCCC(C)CCC=C(C)C` (stereo not given), the outcome was inactive.

Turning to `C=CC(=O)NCOCC(C)C`, the outcome was inactive.

As to `OCc1cccnc1`, the compound was classed as inactive.

Turning to `CC1(C)[C@H]2CC[C@]1(C)[C@H](O)C2`, the compound was classed as inactive.

Regarding `O=C(O)CCCCC1CCSS1` (stereo not given), the outcome was inactive.

Turning to `CCc1ccc(C=O)cc1`, the result was inactive.

In the case of `CCCCc1ccc(N)cc1`, the outcome was inactive.

Consider `Clc1ccc(Cl)c(Cl)c1Cl`, for which the call was inactive.

For the compound `O=C1c2ccccc2C(=O)N1SC1CCCCC1`, the result was inactive.

Consider `CC(CCO)CCCC(C)(C)O` (stereo not given), for which the result was inactive.

For `FC1(F)C(F)(F)C(F)(F)C2(F)C(F)(C1(F)F)C(F)(F)C(F)(F)C1(F)C(F)(F)C(F)(F)C(F)(F)C(F)(F)C12F` (stereo not given), the compound was classed as inactive.

Consider `O=c1cc(-c2ccccc2)oc2cc(O)cc(O)c12`, for which the call was inactive.

Regarding `CC1=CCC2C(C1)C2(C)C` (stereo not given), the compound was classed as inactive.

On to `C#C[C@]1(O)CC[C@H]2[C@@H]3CCC4=Cc5oncc5C[C@]4(C)[C@H]3CC[C@@]21C`, for which the outcome was inactive.

In the case of `CCn1c2ccccc2c2cc(N)ccc21`, the result was inactive.

For `CCO[Si](CCCS)(OCC)OCC`, the compound was called inactive.

Consider `O=Cc1ccc(Cl)c([N+](=O)[O-])c1`, for which the compound was called inactive.

As for `C=C[Si](OCC)(OCC)OCC`, the call was inactive.

On to `O=C(O)c1cn(-c2ccc(F)cc2)c2cc(N3CCNCC3)c(F)cc2c1=O`, for which the result was inactive.

On to `C=C(C)C(=O)OCCOC(=O)CC(C)=O`, for which the compound was classed as inactive.

With `C=C(C)C1CCC(C)CC1O` (stereo not given), the compound was classed as inactive.

Regarding `CC1=CC(=O)NS(=O)(=O)O1`, the call was inactive.
